# In the library only some 7.5% were active in any assay of this set; here they are far more common.
# NPC1 promoter act – qHTS Assay for NPC1 Promoter Activators; Huh7 NPC1 promoter luciferase reporter, 24 h; Potency, µM (series often up to 9.22 µM), inactives show at the top dose activation, most hits filed as activators; 320,000 tested, 2.4% active; AID 485313, 2010; also: % of control where 0% means no effect; nearly all actives have a fitted effect of over 60% in size
#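 Luciferase expression driven by the NPC1 promoter was measured in stably transfected Huh7 cells after a 24 h compound incubation, using a luciferase reagent and a luminescence read.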
# KinaseGlo FLuc – Counterscreen for Luciferase (Kinase-Glo TM) Inhibition | Luciferin 4-monooxygenase (Photuris pensylvanica), Q27757 | Kinase-Glo luciferase, ATP luminescence, 8 min | Potency, µM (doses to about 38.3 µM), without a hit: top-dose activity change, negative = inhibition, most hits filed as inhibitors | 200,000 tested, 0.28% active; also: % is scaled to controls: 0 for no effect and ±100 for the full control effect; nearly all actives have a fitted effect of over 60% in size
#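 Compounds were added to a substrate mix at pH 7.2 (50 mM imidazole, 10 uM ATP, within the enzyme's linear range), followed by Kinase-Glo detection reagent; luminescence was measured after 8 minutes at ambient temperature.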
# Rab9 prom act – qHTS Assay for Rab9 Promoter Activators. Huh7 Rab9 promoter-luciferase reporter, luminescence, 24 h. Potency, µM (highest dose often 9.22 µM), for inactives: at the highest dose activation, negative = inhibition, hits mostly activators. 320,000 tested, 2.8% active. AID 485297, 2010; also: % of control where 0% means no effect; nearly all actives have a fitted effect of over 60% in size
#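 Huh7 cells stably carrying Rab9 promoter–luciferase reporter, plated 1500 cells/well, compound added after 2 h and incubated 24 h at 37 °C; luciferase luminescence then read after 10 min with detection reagent.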
# ELG1 genotoxic – qHTS screen for small molecules that induce genotoxicity in human embryonic kidney (HEK293T) cells expressing luciferase-tagged ELG1. HEK293T ELG1-luciferase reporter, luminescence, 16 h. 330,000 tested, 1.3% active. Potency, µM (titrated, usually from 46 µM), inactives show at the top dose activity change, positive = activation, actives largely listed as activators. AID 504466, 2011; also: % of control where 0% means no effect; nearly all actives have a fitted effect of over 60% in size
#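 Quantitative HTS format in 1536-well plates. HEK293T ELG1-luciferase reporter cells receive test compound and are incubated 16 hr at 37 °C, 5% CO2; ONE-Glo added, 30 min room temperature, then luminescence read.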
# FLuc modulator – qHTS profiling assay for firefly luciferase inhibitor/activator using purifed enzyme and Km concentrations of substrates (counterscreen for miR-21 project); Luciferin 4-monooxygenase (Photinus pyralis), P08659; purified FLuc, Km substrates, luminescence inhibition; Potency, µM (series often up to 57.5 µM), inactives show top-dose activity change, negative = inhibition, most hits filed as inhibitors; 360,000 tested, 6.9% active; AID 588342, 2011;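 also: plate controls were vehicle for no effect and reference inhibitor for full effect; nearly all actives have a fitted effect of over 55% in size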
# Target sequence (P08659 whole entry, looked up): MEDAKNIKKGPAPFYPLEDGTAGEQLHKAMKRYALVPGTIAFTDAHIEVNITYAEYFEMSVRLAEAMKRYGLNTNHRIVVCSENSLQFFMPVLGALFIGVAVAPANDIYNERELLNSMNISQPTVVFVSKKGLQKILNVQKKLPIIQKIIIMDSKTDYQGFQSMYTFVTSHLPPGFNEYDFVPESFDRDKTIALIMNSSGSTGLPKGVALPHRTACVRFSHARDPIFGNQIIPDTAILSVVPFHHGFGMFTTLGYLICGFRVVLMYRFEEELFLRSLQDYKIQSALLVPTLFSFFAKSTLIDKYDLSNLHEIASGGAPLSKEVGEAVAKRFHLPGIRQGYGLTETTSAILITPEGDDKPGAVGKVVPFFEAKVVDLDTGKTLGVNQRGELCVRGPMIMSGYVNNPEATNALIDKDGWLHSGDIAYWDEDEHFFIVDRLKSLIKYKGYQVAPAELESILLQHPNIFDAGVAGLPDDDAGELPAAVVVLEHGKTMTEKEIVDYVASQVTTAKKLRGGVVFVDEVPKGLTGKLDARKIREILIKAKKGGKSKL
#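 Biochemical qHTS of compounds, final roughly 60 µM downward over six points, against 10 nM purified firefly luciferase using Km concentrations of substrates (10 uM D-luciferin, 10 uM ATP) in Tris acetate pH 7.5 buffer; luminescence output.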
# SMN2 splice up – qHTS Assay for Enhancers of SMN2 Splice Variant Expression | 210,000 tested, 2.8% active | HEK293 SMN2-luciferase splicing reporter, luminescence, 30-36 h | Potency, µM (titrated, usually from 46.1 µM), inactives show top-dose activity change, positive = activation, usual class: activators; also: % of control where 0% means no effect; nearly all actives have a fitted effect of over 55% in size
#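 HEK293 cells carry an SMN2 […]–luciferase reporter in which exon 7 inclusion puts luciferase in frame. Cells were plated 10-12 h before compound addition, then incubated 30-36 h at 37C. ONE-Glo luminescence was read; sodium butyrate at 4.5 mM final served as control.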
# Starred values were filed as active, the others as inactive; ? = inconclusive; . = no result given; [ ] = dose if it differs, or a comment. Calls follow the shape of the dose curve; as a rule, active = well fitted curve in the direction sought with a large enough effect; inconclusive = small, poorly fitted or top-dose-only effect, or another doubt; inactive = no such curve, though single readings can be large; an effect the other way counts as inactive or inconclusive. Potency is read from the fitted curve at half-maximal effect.
SMILES,NPC1 promoter act,KinaseGlo FLuc,Rab9 prom act,ELG1 genotoxic,FLuc modulator,SMN2 splice up
O=C(COC(=O)Cc1ccccc1)Nc1ccc(SC(F)F)cc1,-5.8%,-0.6%,-4.7%,3.2%,19µM*,14.2%
Cc1cnn(-c2cc(Oc3ccccc3)ncn2)c1,?,.,?,1.46µM*,16.9µM*,.
O=C1NC(=O)C(=Cc2ccc(-c3ccc(Cl)cc3)o2)C(=O)N1,-0.3%,.,0.2%,-15.7%,6.75µM*,.
CN1C(=O)/C(=C\c2ccc(N3CCCCC3)o2)C(=O)NC1=S,2.51µM*,-15.4%,1.58µM*,5.8µM*,8.49µM*,7.08µM*
CCNCCC1(CC)C(=O)NC(=O)NC1=O,.,-0.6%[7.66 µM],.,.,.,-3.3%[9.22 µM]
COc1ccc(NC2=NC(C)(C)CS2)cc1,?,0.2%,?,?,?,11.2µM*
FC(F)(F)c1nc2ccc(SSc3ccc4nc(C(F)(F)F)[nH]c4c3)cc2[nH]1,.,-2.0%[7.66 µM],.,.,.,-9.5%[9.22 µM]
CCOc1ccc2nc(NC(=O)c3cccn(Cc4ccccc4)c3=O)sc2c1,.,.,.,.,6.01µM*,.
COc1ccc(Cl)cc1N=Cc1c(O)n(C)c(=O)n(C)c1=O,-2.1%,.,0.9%,1.7%,1.2%,.
COc1ccc(OC)c(N2C(=O)/C(=C/c3ccco3)C(=O)NC2=S)c1,-4.2%,.,20.9%,-5.1%,?,.
CN1C(=O)/C(=C/c2ccc(N3CCCCCC3)o2)C(=O)NC1=S,2.24µM*,-15.7%,1.41µM*,20.6µM*,4.78µM*,11.2µM*
NCCP(=O)(O)O,.,-1.8%[7.66 µM],.,.,.,3.5%[9.22 µM]
COc1ccc(P2(=O)Nc3ccccc3N2)cc1,-2.8%,-4.6%,-3.5%,17.0%,7.57µM*,24.0%
N[C@@H](CSC1c2ccccc2-c2ccccc21)C(=O)O,.,-4.2%[7.66 µM],.,.,.,-2.7%[9.22 µM]
Cc1c(C)c2ccc(OCC(=O)N3CCC[C@@H]3C(=O)O)c(C)c2oc1=O,-3.3%,.,0.3%,0.3%,?,.
O=C(O)c1cn(Cc2ccccc2)nc1-c1ccccc1,-0.6%,-0.1%,0.0%,-3.2%,-14.6%,-10.9%
CC(=O)OC1=CC2=CC[C@H]3[C@H]4CCC(=O)[C@@]4(C)CC(=O)[C@]3(S)[C@]2(C)CC1,.,-1.1%[7.66 µM],.,.,.,2.7%[9.22 µM]
c1ccc(N=Nc2ccccc2)cc1,.,-4.1%,.,.,.,3.8%
Oc1cccc(/C=N/NP(=S)(c2ccccc2)c2ccccc2)c1,1.2%,19.2%,-3.1%,2.6%,23.9µM*,-13.9%
O=C(O)C[C@H]1NCc2cc3ccccc3nc21,.,-1.9%[7.66 µM],.,.,.,-2.8%[9.22 µM]
O=c1c2ccccc2[se]n1-c1ccccc1,-8.6%[46.1 µM],10µM*,14.4%[46.1 µM],5.5%,6.01µM*,-28.0%
COc1ccccc1N=Cc1c(O)n(C)c(=O)n(C)c1=O,4.6%,?,12.5%,16.9%,7.57µM*,-12.6%
O=[As](O)(O)c1ccc(Cc2ccc([As](=O)(O)O)cc2)cc1,.,0.2%[7.66 µM],.,.,.,-35.3%[9.22 µM]
O=C(Oc1ccc2ccc(OC(=O)N3CCCCCC3)cc2c1)N1CCCCCC1,14.6%,-3.1%,13.4%,?,13.5µM*,-36.4%
CCOc1ccc2nc(NC(=O)c3cccn(Cc4ccc(C)cc4)c3=O)sc2c1,.,.,.,.,-5.5%,.
O=C(Nc1ccc2c(c1)OCO2)c1cccn(Cc2ccccc2)c1=O,.,.,.,.,16.9µM*,.
Cc1cccc(-n2c(=S)[nH]c3ccccc3c2=O)n1,1.4%,0.0%,2.9%,18.1%,-1.3%,-19.1%

# Screens (PubChem BioAssay)
